# Reference: PubChem BioAssay (NCATS)
# Records with an inconclusive call do not appear. Where a call stands in place of a potency, no number is given. Active and inactive are the calls of the source. Calls follow the shape of the dose curve; as a rule, active = well fitted inhibition curve with a large enough effect; inconclusive = small, poorly fitted or top-dose-only effect; inactive = no such curve, though single readings can be large or run the other way.
# Test system: Zika virus NS2B-NS3 protease (unlinked complex)
# Experiment: Primary screen GU Rhodamine qHTS for Zika virus inhibitors: Unlinked NS2B-NS3 protease assay (AID 1347159); also: nearly all actives have a fitted effect of over 60% in size
# Conditions: Recombinant ZIKV NS2B-NS3 protease, Rhodamine110 substrate fluorescence; series mostly up to 107 µM
# In short: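 Noncovalent NS2B hydrophilic domain/NS3 protease complex (25 nM final) in 10 mM Tris-HCl pH 8.0, 0.01% Tween 20, preincubated 15 min with compounds (up to 114 microM), then 1.5 microM Rhodamine110 substrate. Fluorescence change over 15 min fitted to 4-parameter Hill.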
# Potency is read from the fitted curve at half-maximal effect.
row,Compound,Potency
1,C=CC(C)(C)C12CC3C(=O)N4C(CC5(C(C)(C)C=C)c6ccccc6NC45)C(=O)N3C1Nc1ccccc12 (centres undefined),inactive
2,COc1cc(CCc2ccc(OCC=C(C)C)cc2)cc(OC)c1OC,inactive
3,COc1ccnc(CS(=O)c2nc3cc(OC(F)F)ccc3[nH]2)c1OC (centres undefined),inactive
4,CC(=O)O[C@H]1CC2C(COC(=O)CC(C)C)=CO[C@@H](OC(=O)CC(C)C)C2[C@]12CO2 (some centres undefined),inactive
5,CCNC1(C(N)=O)CN(c2nc(C)nc3c(-c4ccc(Cl)cc4)c(-c4ccccc4Cl)nn23)C1,inactive
6,O=C1Nc2nc(-c3c(O)cccc3OCC3CC3)cc([C@@H]3CCCNC3)c2CO1,inactive
7,Cn1cc(C2=C(c3coc4ccccc34)C(=O)NC2=O)c2cc(Br)ccc21,25.1 µM (active)
8,O=C(NCC1(N2CCN(c3ccccc3)CC2)CCOCC1)c1cccnc1Sc1ccccc1,inactive
9,C=C[C@@]1(C)CCC2C(=CCC3[C@]2(C)CCC[C@@]3(C)C(=O)O)C1 (some centres undefined),22.4 µM (active)
10,O=C(c1c(F)ccc(NS(=O)(=O)N2CC[C@@H](F)C2)c1F)c1c[nH]c2ncc(-c3cnc(C4CC4)nc3)cc12,inactive
11,Cc1cccc(-c2[nH]ncc2-c2ccc(F)c(-c3cnn(CCO)c3)c2)n1,inactive
12,CNCCN1CCC(c2cc(CN(C)C(=O)c3cccc(Oc4ccccc4)c3)ccn2)CC1,inactive
13,C=C1/C(=C/C=C2\CCC[C@]3(C)[C@@H]([C@H](C)/C=C/[C@H](O)C4CC4)CC[C@@H]23)C[C@@H](O)C[C@@H]1O,50.1 µM (active)
14,Cc1c(Cl)cccc1S(=O)(=O)Nc1nc(NCCc2ccccc2)nc2c1CN(Cc1ccccc1)CC2,7.94 µM (active)
15,O=c1[nH]c2ccccc2n1CCN1CCN(c2cccc(C(F)(F)F)c2)CC1,inactive
16,CCC(CC)C(=O)OC12C(OC(=O)C(C)C)C(C)C3(O)C(C=C(CO)CC4(O)C(=O)C(C)=CC43)C1C2(C)C (centres undefined),inactive
17,O=C(Nc1ccn(Cc2ccc(O)cc2C(F)(F)F)n1)c1c(F)cccc1F,inactive
18,C=CC(=O)Nc1cccc(Nc2nc(Nc3ccc(OCCOC)cc3)ncc2F)c1,inactive
19,C=C1C(=O)O[C@H]2CC(=C)[C@H]3CC[C@@](C)(O)[C@@H]3CC12 (some centres undefined),11.2 µM (active)
20,C=C1C(=O)O[C@@H]2[C@H]1CCC(C)=C(CCC(=O)O)[C@@]2(C)O,inactive

row,Compound,Potency
1,Cc1cc(NC(=O)c2cccc(NC(=O)/C=C/CN(C)C)c2)ccc1Nc1nccc(-c2cccnc2)n1,inactive
2,O=C(N[C@H](Cc1cscn1)C(=O)N[C@@H](CC1CCCCC1)[C@@H](O)[C@@H](O)C1CC1)c1nc2ccccc2[nH]1,inactive
3,N#Cc1ccc2ncnc(NCCc3ccccc3)c2c1,inactive
4,CCn1c(=O)c(-c2ccc(-c3cncs3)cc2Cl)cc2cnc(Nc3ccc(N4CCN(C)CC4)cc3)nc21,inactive
5,COc1cc(CCO)ccc1O[C@@H]1O[C@H](CO)[C@@H](O)[C@H](O)[C@H]1O,inactive
6,CCOc1cc(C(C)(C)C)ccc1C1=NC(C)(c2ccc(Cl)cc2)C(C)(c2ccc(Cl)cc2)N1C(=O)N1CCN(CCCS(C)(=O)=O)CC1 (centres undefined),inactive
7,C=CC(C)(C)c1[nH]c2ccccc2c1C[C@@H]1NC(=O)[C@H](C)NC1=O,inactive
8,O=C1C[C@]23C=CCN4CCC5c6cc7c(cc6N1[C@@]5(CC2)C43)OCO7 (some centres undefined),inactive
9,C#Cc1cccc(Nc2nc3cc(C(=O)O)ccc3c3cncnc23)c1,11.2 µM (active)
10,C=C1CC2OC(=O)C(=C)C2C(O)/C=C(\C)CCC1O (centres undefined),inactive
11,CC(CCC1(O)OC2CC3C4CC=C5C[C@@H](O[C@@H]6O[C@H](CO)[C@@H](O[C@@H]7O[C@@H](C)[C@H](O)[C@@H](O)[C@H]7O)[C@H](O)[C@H]6O[C@@H]6O[C@@H](C)[C@H](O)[C@@H](O)[C@H]6O)CC[C@]5(C)C4CC[C@]3(C)[C@@]2(O)[C@@H]1C)CO[C@@H]1O[C@H](CO)[C@@H](O)[C@H](O)[C@H]1O (some centres undefined),inactive
12,Cc1cc(OCCCS(C)(=O)=O)cc(C)c1-c1cccc(COc2ccc(C3=CC(=O)NS3=O)cc2)c1 (centres undefined),3.55 µM (active)
13,CC(=O)C1=C(O)C=C2Oc3c(C(C)=O)c(O)c(C)c(O)c3[C@]2(C)C1=O,31.6 µM (active)
14,CC(OC1OCCN(Cc2n[nH]c(=O)[nH]2)C1c1ccc(F)cc1)c1cc(C(F)(F)F)cc(C(F)(F)F)c1 (centres undefined),44.7 µM (active)
15,CC12CCC3C1C(c1c(cc(O)c(C(=O)c4ccccc4)c1O)O2)C3(C)C (centres undefined),8.91 µM (active)
16,O=C(Nc1cccc([N+](=O)[O-])c1)c1cccc(S(=O)(=O)N2CCCCCC2)c1,inactive
17,CC(C)(C)c1ccc(C(=O)Nc2cc(Cl)c(Br)cc2C(=O)O)cc1,2.51 µM (active)
18,C=C(C=O)[C@]1(O)C[C@@]2(C)C(=CC1=O)C=C[C@H](OC(=O)/C=C/C=C/[C@H](C)CC)[C@@H]2C,8.91 µM (active)
19,COc1cc2ncnc(Nc3ccc(O)c(Br)c3)c2cc1OC,inactive
